# High-throughput results deposited in PubChem by several laboratories.
# Shown are actives, neighbours in structure and some others; about 1.5% of the full set was active somewhere.
# eIF4E 4G PPI: blocks eIF4E binding to eIF4G | TR-FRET eIF4E-eIF4GI(517-606) binding, 2 h | P63073+Q04637 | hit rate 0.37% among 220,000 | inhibition, % at 21.7 µM;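 active = inhibition above about 30%, limit read from the data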;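 note: 0% = full FRET control wells and 100% = background wells lacking eIF4GI fragment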
# MLLE-PAM2 inh: inhibitors of microRNA-mediated deadenylation, human PABP1 MLLE binding. GST-MLLE / FITC-PAM2 fluorescence polarization. inhibition, % at 20 µM. hit rate 0.36% among 360,000; in the data active = inhibition above about 35%, passing the limit was not always enough;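 note: plate controls were DMSO wells with GST-MLLE for no effect and wells lacking GST-MLLE protein for full effect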
# PABP polyA inh: blocks human PABP binding to poly(A) RNA | fluorescence polarization | calls only at 35 µM | hit rate 1% among 290,000;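 note: calls also rest on retests at 20 µM and on dose response follow-up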
# eIF4H FP inh: inhibitors of RNA binding by human eIF4H | Q15056 | eIF4H fluorescence polarization binding assay | inhibition, % at 35 µM | hit rate 0.94% among 290,000 | AID 2012;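 note: calls also rest on retests at 20 µM and on dose response follow-up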
# * marks the source's active call; other numbers are inactive results; i = inactive; ? = inconclusive; . = no result shown; + = active, no number. Unless noted, the rule behind the calls is not given here.
SMILES,eIF4E 4G PPI,MLLE-PAM2 inh,PABP polyA inh,eIF4H FP inh
O=C(CSc1nnc(COc2ccccc2)n1Cc1ccco1)NCc1ccco1,6,-86,+,50*
CCc1nnc(NC(=O)c2cc(-c3ccco3)nc3ccccc23)s1,24,-7,i,76*
COc1cccc(CNC(=O)CCC2CCCN(C(=O)c3ccccc3N(C)C)C2)c1 (configuration not stated),.,2,i,-13
N#Cc1c(-c2cccc(Br)c2)cc(-c2ccco2)[nH]c1=O,7,-3,i,76
C[C@@H]1CN([C@H](C)CO)C(=O)c2cc(Br)cnc2O[C@@H]1CN(C)C(=O)Nc1cccc(F)c1,.,6,.,.
COCCNC(=S)N(c1ccccc1)C(C)C,-1,-13,i,2.5*
COC(=O)N1CCCCC1c1cc(C(=O)NCc2ccccc2)no1 (configuration not stated),.,20,.,.
C[C@H](O)C(=O)C1=Nc2c(nc(N)[nH]c2=O)NC1,.,14,.,.
CCCC(=O)C1=C(O)C(C(=O)OC)C(C)(C)CC1=Nc1ccc(N)cc1 (configuration not stated),7,-18,i,10
NS(=O)(=O)c1cccc(NC(=O)CSc2ccccn2)c1,5,-1,+,-3
Oc1ccc(N=Cc2ccc(O)c(O)c2)cc1,19,4,+,106*
Cc1ccc(NC(=O)C2(C)CCN2C(=O)Cc2ccc(C(C)(C)C)cc2)cc1C (configuration not stated),.,-3,.,.
CCn1c(SCC(=O)OC)nc2sc3c(c2c1=O)CCC3,4,-6,i,72*
CSc1nsc(/C=C/Nc2ccc(Cl)cc2)c1C#N,2,-34,i,-6
COc1ccc(-c2cc(C(=O)N3CCCCCC3)c3ccccc3n2)c(OC)c1,.,19,+,84*
CCOC(=O)Cc1csc(NC(=O)c2sc3nc4cc(C)ccc4cc3c2N)n1,4,23,+,?
Cc1cccc(OC(=O)n2c(=S)oc3cc(Cl)ccc32)c1,1,-75,+,?
Cc1cc(/C=C2/C(=N)N3C(=NC2=O)SN=C3S(C)(=O)=O)c(C)n1-c1ccccc1F,31*,12,i,17
CCOC(=O)CNC(=O)c1sc(NC(=O)/C=C/c2ccccc2)nc1C,-12,2,i,-6
CCCCn1c(NC(=O)c2ccco2)c(S(=O)(=O)c2ccc(C)cc2)c2nc3ccccc3nc21,5,-75,i,10
CCc1nc2c(OCC(=O)c3ccc(F)cc3)cccn2c1N(C)C(=O)c1ccccc1F,.,3,.,.
COc1cc2oc(=O)cc(CN3CCN(c4ccccc4F)CC3)c2cc1Cl,.,-88,.,.
CC(C)c1cccc(-c2csc(C(C)(O)c3ccc(F)c(F)c3)n2)c1 (configuration not stated),.,-1,.,.
CCCS(=O)(=O)NC(=O)C1(C)CCCN(C(=O)/C=C/c2ccccc2)C1 (configuration not stated),.,-1,.,.
CC(=O)N=c1c(C#N)cc2c(=O)n3cccc(C)c3nc2n1Cc1ccco1,8,19,+,72*
SMILES,eIF4E 4G PPI,MLLE-PAM2 inh,PABP polyA inh,eIF4H FP inh
O=C(CSc1ncnc2ccccc12)Nc1ccc2c(c1)OCO2,-1,5,i,-5
Nc1n[nH]c2cc(=O)n(-c3ccc(Cl)cc3)nc12,-5,13,+,99*
CCC(CC)c1nnc(NC(=O)C2CC(=O)N(CCc3ccc(F)cc3)C2)s1 (configuration not stated),.,32*,i,2
Cc1ccc(C)n1-c1ccc(C(=O)O)cc1,13,.,+,91*
O=C(NCC1CCCCC1)c1cc(-c2cc(F)ccc2OCC2CCCO2)n[nH]1 (configuration not stated),.,-16,.,.
Cc1ccccc1NC(=O)c1c(C)[nH]c(=S)c(C#N)c1-c1ccc(Cl)cc1,-2,5,i,2
CCCCc1nnc(NC(=O)c2ccc(OCc3c(C)noc3C)cc2)s1,.,4,.,.
COC(=O)C1=NN(c2ccc(OC)cc2)C2C(=O)N(c3ccccc3OC)C(=O)C12 (configuration not stated),39*,1,i,-5
Cc1ccc(-n2c(C)nc3oc4ccccc4c(=O)c3c2=O)cc1,12,-32,+,40*
CCc1nc2c(OCC3COc4ccccc4O3)cccn2c1N(C)C(=O)c1cccc(OC)c1 (configuration not stated),.,-3,.,.
N#C/C(=C\c1cccnc1)C(=O)Nc1ccccc1[N+](=O)[O-],.,-22,+,66*
Cc1cc(C(=O)N2CCC2(C)C(=O)Nc2cccc3ccccc23)nn1C (configuration not stated),.,-4,.,.
COc1ccccc1CNc1nc(-c2cc(C)n(C)c2C)cs1,47*,-54,i,?
COc1cc(/C=C2/C(C)=C(C#N)c3nc(N)c(C#N)c(C)c32)ccc1OCC(=O)O,2,.,i,19
COc1ccc(-n2ccnc(SCC(=O)NC3CCCC3)c2=O)cc1,.,41*,i,-1
CC1(C(=O)Nc2ccccc2)CCN1C(=O)CCc1ccc(Cl)cc1Cl (configuration not stated),.,-4,.,.
COc1ccccc1C(=O)C(=O)c1ccccc1OC,.,7,.,.
COc1ccc(-c2cc(C(=O)N3CCCC3)c3ccccc3n2)cc1,.,-12,.,.
O=c1c2ccccc2n2c(-c3ccc(C(F)(F)F)cc3)nnc2n1Cc1ccccc1,0,-9,i,4
COc1ccccc1S(=O)(=O)N(C)C[C@H]1OCc2cn(nn2)CCCC(=O)N([C@H](C)CO)C[C@@H]1C,.,18,.,.
CC(C)CNC(=O)COC(=O)c1c2c(nc3ccccc13)/C(=C\c1cccs1)CC2,.,-6,.,.
O=C(NNS(=O)(=O)c1ccc([N+](=O)[O-])cc1)C(=O)Nc1cccc(C(=O)O)c1,.,33,i,60*
Cc1ccc(S(=O)(=O)N2CCCCC2)cc1NC(=O)c1ccco1,.,-5,.,.
O=C(CSc1nc2ccccc2c(=O)n1CCCO)NCc1ccccc1,3,38*,i,-13
CCCCn1c(NC(=O)c2ccc(Br)o2)c(S(=O)(=O)c2ccccc2)c2nc3ccccc3nc21,17,-1,+,56*
SMILES,eIF4E 4G PPI,MLLE-PAM2 inh,PABP polyA inh,eIF4H FP inh
CCOC(=O)C1=CCC2C(=O)N(CC)C(=O)C12 (configuration not stated),.,-7,.,.
CC1=NNC(=O)C1CC(=O)N/N=C/C(C)=C/c1ccccc1 (configuration not stated),-2,-4,+,73
CCc1nc2c(OCc3ccc(C(F)(F)F)cc3)cccn2c1N(C)C(=O)C1CC1,.,-10,.,.
O=C(C(Sc1ccccc1)c1ccccc1)N1CCOCC1 (configuration not stated),5,5,i,-20
CCN(CC)CCCN1C(=O)C(O)=C(C(=O)c2ccco2)C1c1ccc(C)o1 (configuration not stated),.,16,.,.
CC(=O)NNC(=O)c1sc(=S)n2c1[nH]c(=O)c1sccc12,3,34,+,54*
CCOC(=O)CCC(=O)NCc1ccc2c(c1)cc(C)n2C,12,21,+,103
CCN1C(=O)[C@@H]2[C@@H](c3ccc(SC4CCCCC4)cc3)N3CCC[C@@]3(C(=O)OC)[C@@H]2C1=O,.,40*,.,.
